Assay results as given in PubChem BioAssay AID624273 (Broad Institute, 2012).
In all, about 1,000 compounds went through this assay and about 230 (23%) were called active. Another 1% or so got no clear call; they are omitted. How the calls were made is not given here. The list shows a part of the results. Measured potencies and affinities stand elsewhere.

target: Long-chain-fatty-acid--AMP ligase FadD28 (Mycobacterium tuberculosis (strain ATCC 25618 / H37Rv)) (UniProt P9WQ59); experiment: inhibitors of FadD28 bisubstrate probe binding, dose response, biochemical, fluorescence polarization, cherry-pick (AID 624273); settings: series mostly up to 50 µM; activity change, negative = inhibition: at the top concentration
Sequence (P9WQ59 whole entry, looked up): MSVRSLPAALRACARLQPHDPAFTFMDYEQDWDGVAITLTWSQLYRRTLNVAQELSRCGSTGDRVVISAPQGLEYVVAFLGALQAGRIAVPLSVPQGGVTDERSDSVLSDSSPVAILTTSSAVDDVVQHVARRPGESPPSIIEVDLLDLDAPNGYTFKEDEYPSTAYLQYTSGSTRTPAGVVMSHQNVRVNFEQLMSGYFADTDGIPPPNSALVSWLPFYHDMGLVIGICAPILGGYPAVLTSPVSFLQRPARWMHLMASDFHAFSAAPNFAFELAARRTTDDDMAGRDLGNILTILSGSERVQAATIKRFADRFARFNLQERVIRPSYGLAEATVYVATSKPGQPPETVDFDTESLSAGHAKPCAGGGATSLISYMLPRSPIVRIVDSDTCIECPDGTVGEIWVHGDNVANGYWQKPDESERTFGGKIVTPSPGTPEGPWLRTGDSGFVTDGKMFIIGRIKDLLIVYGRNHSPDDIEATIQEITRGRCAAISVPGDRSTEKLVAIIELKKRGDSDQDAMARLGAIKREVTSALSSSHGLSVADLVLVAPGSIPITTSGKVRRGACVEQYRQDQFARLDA

| SMILES | activity change, negative = inhibition |
| --- | --- |
| NNC(=O)C1CCCn2c1nc1sc3c(c1c2=O)CCCC3 (centres undefined) | -7.35% (inactive) |
| COc1ccc(CCNC(=O)c2ccc(CNS(=O)(=O)c3cccc(Cl)c3)cc2)cc1OC | -1.17% (inactive) |
| Cc1ccc(CSCCNC(=O)/C=C/c2ccccc2Cl)cc1 | -13.4% (inactive) |
| COc1ccc(C(=O)NCCSCc2ccc(C)cc2)cc1 | -10.5% (inactive) |
| Cc1ccc(C(=O)NCCSCc2ccc(Cl)cc2Cl)cc1[N+](=O)[O-] | -2.77% (inactive) |
| COc1ccc(CNC(=O)c2ccc(Cl)c(S(=O)(=O)N3CCCCCC3)c2)cc1 | -7.77% (inactive) |
| O=C(CSc1ccc(Cl)cc1)N1CCOCC1 | 1.82% (inactive) |
| Cc1ccc(CSCCNC(=O)c2ccc(NS(C)(=O)=O)cc2)cc1 | -12.2% (inactive) |
| Brc1ccc(Sc2cnc3ccccc3n2)cc1 | -1% (inactive) |
| C=CCSc1nnc2nc3c(nn12)c1cc(C)ccc1n3CC=C | -36.9% (inactive) |
| COc1ccc(C(=O)NCc2ccc(C)cc2)cc1S(=O)(=O)N1CCCc2ccccc21 | -7.77% (inactive) |
| COc1ccc(C(=O)Nc2ccc(C)cn2)cc1S(=O)(=O)N1CCCc2ccccc21 | -17.2% (inactive) |
| COc1ccc(CCNC(=O)c2ccc(CNS(=O)(=O)c3ccc(C(C)(C)C)cc3)cc2)cc1OC | 0.258% (inactive) |
| COC(=O)CC1C(=O)NCCN1C(=O)c1ccc(S(=O)(=O)N2CCOCC2)cc1 (centres undefined) | -10.9% (inactive) |
| CC1(c2ccc(OC(F)F)cc2)NC(=O)N(CC(=O)NC2CCCC2)C1=O (centres undefined) | -0.482% (inactive) |
| CC(C)CCNc1nc(N2CCCC2)c2c(c1C#N)CCN(C)C2 | -0.029% (inactive) |
| CN(c1ccccc1)S(=O)(=O)c1ccc(NC(=O)CC(=O)c2ccccc2)cc1 | -34.3% (inactive) |
| O=C(CCNC(=O)c1ccc([N+](=O)[O-])cc1)Nc1ccccc1N1CCOCC1 | -4.24% (inactive) |
| CCN(CC)S(=O)(=O)c1cc(NC(=O)c2cc([N+](=O)[O-])ccc2N2CCOCC2)ccc1C | -15.9% (inactive) |
| O=C(NNC(=O)c1ccc(Cl)c([N+](=O)[O-])c1)c1ccncc1 | -10.7% (inactive) |
| Cc1ccc(NC(=O)c2cc([N+](=O)[O-])ccc2N2CCOCC2)cc1C | -2.08% (inactive) |
| O=C1C=C(O)CC(c2ccco2)C1 (centres undefined) | -7.71% (inactive) |
| CC(=O)C1=C(C)NC(SCC(=O)c2ccc(F)cc2)=C(C#N)C1c1ccco1 (centres undefined) | -5.91% (inactive) |
| COc1ccc(NC(=O)Nc2ccc3c(c2)C(=O)N([C@H](C)CO)C[C@H](C)[C@@H](CN(C)S(=O)(=O)c2ccc(OC)cc2)O3)cc1 | -11.8% (inactive) |
| CCN(CC)CCCNC(=O)C1c2ccccc2C(=O)N(C)C1c1ccc(OC)cc1 (centres undefined) | -2.58% (inactive) |
| COc1ccc(/C(N)=N/OC(=O)c2c(-c3ccccc3Cl)noc2C)cc1OC | 3.19% (inactive) |

| SMILES | activity change, negative = inhibition |
| --- | --- |
| CCOc1cc(/C=C2\SC(=O)N(CC(=O)Nc3ccccc3F)C2=O)cc([N+](=O)[O-])c1O | -1.31% (inactive) |
| O=C1/C(=C\c2cc([N+](=O)[O-])ccc2O)SC(=S)N1Cc1ccc(Cl)cc1 | 28.8% (inactive) |
| O=C(CNC(=O)c1nc[nH]c1C(=O)NCC(=O)OCc1ccccc1)OCc1ccccc1 | 0.27% (inactive) |
| COc1ccc(OC)c2[nH]c(=O)c(CCNS(=O)(=O)c3ccc(Cl)cc3)cc12 | 5.06% (inactive) |
| Cc1cccc(C(=O)NCC(=O)OCc2nc(N)nc(Nc3ccccc3C)n2)c1 | -1.16% (inactive) |
| O=C(O)CCCc1nc(-c2ccccc2)no1 | -7.19% (inactive) |
| CCOc1cc(/C=C2\N=C(SC)SC2=O)cc([N+](=O)[O-])c1OC(C)=O | -16.8% (inactive) |
| CCC(C)OC(=O)C1=C(C)NC(=O)CC1c1ccccc1OC (centres undefined) | 0.946% (inactive) |
| Cc1ccc(/C=C/C(=O)C2C(=O)c3ccccc3C2=O)cc1 | -16.1% (inactive) |
| Cc1noc(C)c1C(=O)NCc1ccccc1Br | -4.75% (inactive) |
| O=C(NNC1CC(=O)N(c2ccc(Br)cc2)C1=O)c1cccnc1 (centres undefined) | -1.93% (inactive) |
| O=C(O)c1ccc(N=C2SCC(=O)N2Cc2ccccc2)cc1 | 5.24% (inactive) |
| O=C1CC(C(=O)Nc2ccc(Br)cc2)S/C(=N\N=C\c2ccco2)N1 (centres undefined) | -8.99% (inactive) |
| CN(C)S(=O)(=O)c1cc(NC(=O)CSc2ncc(C(F)(F)F)cc2Cl)ccc1Cl | -11% (inactive) |
| COc1cccc(NC(=S)/C(=C(\[O-])c2cc(C)n(-c3ccccc3F)c2C)[n+]2ccc(N(C)C)cc2)c1 | -2.5% (inactive) |
| O=C(c1cc2cc(Cl)ccc2[nH]1)N1CCCCC1 | -3.96% (inactive) |
| C/C(=N\N=C(/N)SC1CC(=O)N(c2ccc(Br)cc2)C1=O)c1cccs1 (centres undefined) | -5.05% (inactive) |
| CCN(CC)c1ccc(/C=N/NC(=O)Cc2cccs2)c(O)c1 | -14.5% (inactive) |
| C[C@H](CO)N1C[C@H](C)[C@H](CN(C)S(=O)(=O)c2cccs2)Oc2ccc(NC(=O)Nc3ccc4c(c3)OCO4)cc2CC1=O | -15.2% (inactive) |
| Cc1ccc(-n2ncc3c(=O)[nH]c(SCC(=O)N4CC(=O)Nc5ccccc54)nc32)cc1 | 5.97% (inactive) |
| O=C(Cc1ccccc1[N+](=O)[O-])OCC(=O)c1c[nH]c2ccccc12 | -2.76% (inactive) |
| COc1ccc(S(=O)(=O)NCC2CCCN(Cc3cn(C)nc3C)C2)cc1 (centres undefined) | -3.69% (inactive) |
| O=C(Cn1cc2c(n1)CCCC2)Nc1cc(-c2cccc(Cl)c2)no1 | 9.38% (inactive) |
| CCCCOc1[nH]c2nc(-c3ccco3)n(Cc3ccco3)c(=N)c2c1C#N | -9.05% (inactive) |
| COc1ccc(-c2nc3ccccc3c(=O)n2CCCN2CCOCC2)cc1 | -2.72% (inactive) |
| COC(=O)c1sc(NC(C)=O)c(C(=O)OC)c1C | -0.91% (inactive) |

| SMILES | activity change, negative = inhibition |
| --- | --- |
| O=C1NN(c2ccc(Cl)c(Cl)c2)C(=O)/C1=C/c1ccc(-c2ccccc2C(=O)O)o1 | -16% (inactive) |
| O=[N+]([O-])c1ccc2[nH]c(=S)sc2c1 | -12.6% (inactive) |
| Clc1cccc(/C=N/N2CCN(Cc3ccccc3)CC2)c1 | -9.04% (inactive) |
| O=C(Nc1cnc2sccn2c1=O)c1ccccc1Cl | -0.049% (inactive) |
| Cc1ccc(-n2nnnc2SCC(=O)Nc2nc(-c3ccc(F)cc3)cs2)cc1C | -3.67% (inactive) |
| CC1=NN(c2ccc([N+](=O)[O-])cc2)C(=O)C1 | -2.29% (inactive) |
| COc1ccccc1CO/N=C/NC(=O)c1c(OC)ccnc1Oc1ccc(F)cc1 | -3.92% (inactive) |
| COCCNC(=O)C1CC(=O)N(c2ccc(OC)cc2)C1c1ccc(OC)cc1 (centres undefined) | -2.94% (inactive) |
| CCCOC(=O)c1ccc(NC(=O)c2cc(OC)c(OC)c(OC)c2Br)cc1 | -21.2% (inactive) |
| COc1ccc(/C=C2/NC(=O)N(CC(=O)Nc3cccc(C)c3)C2=O)cc1O | -5.24% (inactive) |
| CCOc1cc(C2NC(=O)NC(C)=C2C(=O)OCC2CCCCC2)ccc1O (centres undefined) | -0.672% (inactive) |
| Cc1cccc(NC(=O)CN2C(=O)N/C(=C/c3ccc(C)s3)C2=O)c1 | -16.4% (inactive) |
| CC(C)NC(=O)N1CCC(n2nccc2NC(=O)CCOc2ccccc2)CC1 | -2.33% (inactive) |
| O=C1NC(=S)S/C1=C\c1cc2ccccc2nc1N1CCCCC1 | -17% (inactive) |
| COc1ccc(/C=C2/C(=O)N(Cc3ccco3)C(=O)N(C(C)C)C2=O)cc1 | -13.7% (inactive) |
| CC1CC(C)CN(CCCNC(=O)Cn2cccc2C(=O)c2ccccc2)C1 (centres undefined) | -8.05% (inactive) |
| CC(=O)c1ccc(C(=O)N2CCCC(Nc3ccccc3)C2)s1 (centres undefined) | -0.111% (inactive) |
| O=C(c1ccc2nc(Cc3cccc(Cl)c3)oc2c1)N1CCC(O)CC1 | -9.52% (inactive) |
| CCOC(=O)Nc1cc(N)ncn1 | -3.17% (inactive) |
| COc1ccc(CCNC(=O)C(=O)NCCCN2CCOCC2)cc1 | -10.2% (inactive) |
| CCN(CC)c1ccc(/C=c2\sc3nnc(-c4ccccc4Cl)n3c2=O)cc1 | -17.7% (inactive) |
| Cc1ccc(S(=O)(=O)N2CCC(NC(=O)c3cccc(F)c3)CC2)cc1 | -2.21% (inactive) |
| CCC1(C)Cc2ccccc2-c2nc(NCCO)[nH]c(=O)c21 (centres undefined) | -2.68% (inactive) |
| COCC(=O)/C=C1\Sc2ccccc2N1C | -3.4% (inactive) |
| O=Cc1ccc(C(=O)OCC(=O)NC(=O)Nc2ccccc2F)cc1 | -11% (inactive) |
| COc1cccc(-c2nc3ccc(C(=O)NC(C)Cc4cccnc4)cc3o2)c1 (centres undefined) | 5.79% (inactive) |

| SMILES | activity change, negative = inhibition |
| --- | --- |
| Cc1ccc(OCC(=O)Nc2ccncc2)cc1 | -4.8% (inactive) |
| Cc1ccc2nc(SCC(=O)Nc3ccc(C(N)=O)cc3)[nH]c2c1 | 0.456% (inactive) |
| O=S(=O)(c1ccc(N2CCC(c3ccc(Cl)cc3)=N2)cc1)N(CCO)CCO | -2.48% (inactive) |
| NC(N)=NS(=O)(=O)c1ccc(NC(=S)NC(=O)/C=C/c2ccc(F)cc2)cc1 | -1.73% (inactive) |
| Cc1noc(NS(=O)(=O)c2ccc(NC(=O)/C=C/c3ccc(Br)cc3)cc2)c1C | -3.32% (inactive) |
| CCOc1ccc(N(C(C)C(=O)Nc2cccnc2)S(C)(=O)=O)cc1 (centres undefined) | -21.2% (inactive) |
| COc1ccc(C2=NOC(C)(c3nnc(-c4ccccc4)o3)C2)cc1 (centres undefined) | -2.62% (inactive) |
| O=S(=O)(c1ccc(Nc2ccc(-c3ccc4c(c3)OCCO4)nn2)cc1)N1CCCC1 | -17.2% (inactive) |
| Cc1cc(-c2ccc(C)c(S(=O)(=O)Nc3ccc(S(N)(=O)=O)cc3)c2)on1 | 0.761% (inactive) |
| Cc1ccccc1C(=O)OCCN(C)Cc1ccccc1 | 0.551% (inactive) |
| COC(=O)C1=C(C)N(CCc2c[nH]c3ccccc23)C(=O)C1 | -5.77% (inactive) |
| CC(C)(C)c1ccc(OCCC(=O)Nc2cccc(S(=O)(=O)N3CCCC3)c2)cc1 | -7.77% (inactive) |
| COC(=O)c1cn(NC(=O)c2ccc([N+](=O)[O-])c(C)c2)c(=O)c2ccccc12 | -5.95% (inactive) |
| N#CC(=C=[N-])C1=C(C#N)C(c2ccccc2F)C([n+]2ccccc2)C(O)(C2CC2)N1 (centres undefined) | -12.9% (inactive) |
| COc1ccccc1C/C(N)=N/OC(=O)c1cccs1 | -8.84% (inactive) |
| COc1ccc(OC)c(NC(=O)CN2C(=O)C(C)N(c3ccc(C)cc3)C2=O)c1 (centres undefined) | 0.484% (inactive) |
| Cc1ccc(S(=O)(=O)Nc2cccc3c2O[C@@H](CN(C)C(=O)Nc2ccc4c(c2)OCO4)[C@H](C)CN([C@@H](C)CO)C3=O)cc1 | -2.6% (inactive) |
| CCCc1cc(=O)[nH]c(SCc2ccc(C#N)cc2)n1 | -3.34% (inactive) |
| COc1ccccc1-c1cnc(C(O)c2cc(C)c(OC)c(C)c2)[nH]1 (centres undefined) | -4.76% (inactive) |
| O=C(NNC(=O)C1CC1)Nc1ccc(Cl)cc1 | -0.529% (inactive) |
| O=C(NCCN1CCN(c2ccccc2F)CC1)c1cccn2c(=O)c3ccccc3nc12 | -3.39% (inactive) |
| CCOc1ccc(OCCNC2CCCC2)cc1 | -3.63% (inactive) |
| CC(C)(C)C1CCc2c(sc(NC(=O)C3CCCO3)c2C(N)=O)C1 (centres undefined) | -2.01% (inactive) |
| O=C(O)Cn1c(CCS(=O)(=O)c2ccc(Br)cc2)nc2ccccc21 | -2.94% (inactive) |
| O=C(CSc1ccc(Cl)cc1)NC1=NN(c2ccccc2)C(=O)C1 | -7.19% (inactive) |
| COc1ccc(-c2cc(C(F)(F)F)c3c(=O)n(-c4ccccc4)[nH]c3n2)cc1 | -16.9% (inactive) |
